Consider 18 molecules from PubChem BioAssay (Tox21).

A short description of test [1]: Human pregnane X receptor (PXR) small molecule agonists, qHTS cell viability counter screen (AID 1346977). Note: nearly all actives have a fitted effect of over 50% in size. Note: potency is the fitted concentration of half-maximal effect. A digest of the protocol:
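Fluorescence read-out (CellTiter-Fluor) of viability in PXR-Luc HepG2 cells, multiplexed with the luciferase agonist read. Compounds in DMSO added after 5hr plating; 24hr total exposure at 37C, 5% CO2.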
On the technique in general: Quantitative high-throughput screening tests each substance at several concentrations.

Test [2] can be described thus: Caspase-3/7 induction in HepG2 cells by small molecules, qHTS assay (AID 1346978). Note: nearly all actives have a fitted effect of over 15% in size. A digest of the protocol: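 Wild-type HepG2 cells, 2,000/well, settled 5 hr at 37 C and 5% CO2, then compound-treated for 17 hr; caspase-3/7 activity read by luminescent Caspase-Glo 3/7 after 30 min at room temperature.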
The nature of test [3]: Caspase-3/7 induction in CHO-K1 cells by small molecules, qHTS cell viability counter screen (AID 1346979). Note: nearly all actives have a fitted effect of over 35% in size. Note: potency is the fitted concentration of half-maximal effect. Summed up:
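CHO-K1 wt, 1,500 cells/well; 5hr pre-incubation 37C/5% CO2; compound pin transfer (DMSO); 16hr exposure; CellTiter-Fluor added, 1hr, fluorescence read.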

The nature of test [4]: Caspase-3/7 induction in CHO-K1 cells by small molecules, qHTS assay (AID 1346980). Note: nearly all actives have a fitted effect of over 15% in size. Summed up: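 Wild-type CHO-K1 cells exposed to compounds for 17hr at 37 C, 5% CO2. Caspase-3/7 activity then measured by Caspase-Glo 3/7 luminescence after 30min at room temperature.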
Test [5] is described as follows: Caspase-3/7 induction in HepG2 cells by small molecules, qHTS cell viability counter screen (AID 1346981). Note: nearly all actives have a fitted effect of over 30% in size. Note: potency is the fitted concentration of half-maximal effect. A digest of the protocol:
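Counter screen for cytotoxicity: HepG2 exposed 16 hr to compounds, then CellTiter-Fluor viability signal (fluorescence, 1 hr reagent incubation).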

Test [6] has as its target Nuclear receptor subfamily 1 group I member 2 (Homo sapiens) (UniProt O75469). Put plainly: Human pregnane X receptor (PXR) small molecule agonists, qHTS assay (AID 1346982). Note: nearly all actives have a fitted effect of over 35% in size. Note: potency is the fitted concentration of half-maximal effect. A digest of the protocol: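 Luminescence (ONE-Glo, 30 min RT) after 24 hr compound exposure of PXR-Luc HepG2 cells; cells rested 5 hr post-plating in 5% charcoal-stripped FBS medium.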
Test [7] deals with Cytochrome P450 2D6 (Homo sapiens) (UniProt P10635). Put plainly: Cytochrome P450 Family 2 Subfamily D Member 6 (CYP2D6) small molecule antagonists: luciferase reporter qHTS assay (AID 1671196). Note: nearly all actives have a fitted effect of over 50% in size. Note: potency is the fitted concentration of half-maximal effect. A digest of the protocol:
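Inhibition of CYP2D6 was gauged by loss of luminescence, since light produced tracks the luciferin generated from a proluciferin substrate. A 10 min room-temperature preincubation preceded 1 h NADPH-supported turnover.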

Test [8] has as its target Cytochrome P450 2C19 (Homo sapiens) (UniProt P33261). Put plainly: Cytochrome P450 Family 2 Subfamily C Member 19 (CYP2C19) small molecule antagonists: luciferase reporter qHTS assay (AID 1671197). Note: nearly all actives have a fitted effect of over 65% in size. Note: potency is the fitted concentration of half-maximal effect. Summed up:
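First, compounds are pinned into enzyme-substrate mix and held 10 min at room temperature. Second, NADPH regeneration solution is added and plates incubate 1 h at 37C. Third, detection reagent is added and luminescence read after 20 min.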
For orientation: In a reporter assay the amount or activity of a reporter protein is the signal.

For test [9], the target named is Cytochrome P450 2C9 (Homo sapiens) (UniProt P11712). Put plainly: Cytochrome P450 Family 2 Subfamily C Member 9 (CYP2C9) small molecule antagonists: luciferase reporter qHTS assay (AID 1671198). Note: nearly all actives have a fitted effect of over 50% in size. Note: potency is the fitted concentration of half-maximal effect. A digest of the protocol: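 P450-Glo proluciferin substrate with CYP2C9 enzyme; 10 min RT preincubation, then NADPH regeneration 1 h at 37C; luciferin detection reagent 20 min RT, luminescence in relative luminescence units.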

Test [10] concerns the target Cytochrome P450 1A2 (Homo sapiens) (UniProt P05177). Put plainly: Cytochrome P450 Family 1 Subfamily A Member 2 (CYP1A2) small molecule antagonists: luciferase reporter qHTS assay (AID 1671199). Note: nearly all actives have a fitted effect of over 50% in size. Note: potency is the fitted concentration of half-maximal effect. Summed up: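 Signal from luciferin formed by CYP1A2 from a proluciferin substrate is read as luminescence, expressed in relative luminescence units. Compounds sit with enzyme 10 min, NADPH-driven reaction runs 1 h, all at room temperature.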

Test [11] concerns the target Voltage-gated inwardly rectifying potassium channel KCNH2 (Homo sapiens) (UniProt Q12809). Put plainly: Human Ether-a-go-go-Related Gene (hERG) channel small molecule antagonists: fluorescence cell-based qHTS assay (AID 1671200). Summed up: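 Read-out: thallium influx as a surrogate for potassium, tracked as fluorescence (480 nm ex/540 nm em) every second for 2 min after Stimulus Buffer addition in dye-loaded hERG-U2OS cells.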
For orientation: The hERG channel carries a current that helps repolarise heart muscle cells.

Test [12] concerns the target Cytochrome P450 3A4 (Homo sapiens) (UniProt P08684). Put plainly: Cytochrome P450 Family 3 Subfamily A Member 4 (CYP3A4) small molecule antagonists: luciferase reporter qHTS assay (AID 1671201). A digest of the protocol:
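Luminescent readout (RLU) proportional to CYP3A4 activity, from luciferin generated off a proluciferin substrate. Enzyme–substrate mix plus compound 10 min at room temp, NADPH regeneration 1 h, detection reagent 20 min.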

In test [13] the target is Nuclear receptor subfamily 1 group I member 2 (Rattus norvegicus) (UniProt Q9R1A7). Put plainly: Rat pregnane X receptor (rPXR) activation by small molecules, qHTS assay (AID 1346983). Note: nearly all actives have a fitted effect of over 20% in size. The settings on record: rPXR luciferase reporter cells, One-Glo luminescence, 24 h; stronger effect = higher value. A digest of the protocol: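 Cell-based rPXR activation assay: rPXR cells, 2,000 per well, rested 5hr at 37 C, then exposed to compounds in DMSO for 24 hr at 37 C. Luciferase activity read by One-Glo luminescence after 30 min at room temperature.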

Test [14] concerns the target Nuclear receptor subfamily 1 group I member 2 (Homo sapiens) (UniProt O75469). Put plainly: CYP3A4 induction through human pregnane X receptor (PXR) by small molecules, qHTS assay (AID 1346984). Note: nearly all actives have a fitted effect of over 40% in size. A digest of the protocol: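 DPX-2 reporter cells; 24h cpd, 37C; Luciferin-IPA 3uM final x3h; One-Glo 30 min RT; lumi read.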
For test [15] the target is unchanged. Put plainly: Human pregnane X receptor (PXR) activation by small molecules, qHTS assay (AID 1346985). Note: nearly all actives have a fitted effect of over 40% in size. A digest of the protocol:
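DPX-2 cells (HepG2 co-transfected with a PXR response element and a CYP3A4-promoter luciferase construct) were seeded at 2,000 per well, rested 5 hr at 37C, then exposed to DMSO-dissolved compounds for 24 hr. Activation was read as luciferase luminescence.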

Each structure is given as a SMILES string. Where “and” joins values, the source holds several entries; their conditions need not be identical. Equal entries are not always repeated. Records with an inconclusive call do not appear. Where a structure was tested more than once in an assay, its records may differ in their call. Calls of active or inactive are those of the source. Calls come from the whole dose curve; as a rule, active = well fitted curve in the direction sought with a large enough effect in the repeat runs; inconclusive = weak or mixed curves; inactive = no such curve, though single readings can be large; an effect the other way counts as inactive or inconclusive.
% is set by controls: 0 for no effect and ±100 for the full control effect.

Nuclear receptor subfamily 1 group I member 2 (Homo sapiens), sequence (O75469 whole entry, looked up): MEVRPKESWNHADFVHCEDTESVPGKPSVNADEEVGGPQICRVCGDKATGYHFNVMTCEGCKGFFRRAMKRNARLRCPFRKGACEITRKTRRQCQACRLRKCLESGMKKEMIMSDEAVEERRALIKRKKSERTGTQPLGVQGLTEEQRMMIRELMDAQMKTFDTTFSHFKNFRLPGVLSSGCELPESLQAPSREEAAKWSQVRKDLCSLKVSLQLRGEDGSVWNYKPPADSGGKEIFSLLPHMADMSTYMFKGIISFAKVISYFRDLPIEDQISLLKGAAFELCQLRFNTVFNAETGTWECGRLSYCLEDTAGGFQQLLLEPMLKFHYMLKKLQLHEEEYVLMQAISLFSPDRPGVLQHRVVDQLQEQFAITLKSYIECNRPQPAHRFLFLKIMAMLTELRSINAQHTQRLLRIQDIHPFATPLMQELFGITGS
Cytochrome P450 2C19 (Homo sapiens), sequence (P33261 whole entry, looked up): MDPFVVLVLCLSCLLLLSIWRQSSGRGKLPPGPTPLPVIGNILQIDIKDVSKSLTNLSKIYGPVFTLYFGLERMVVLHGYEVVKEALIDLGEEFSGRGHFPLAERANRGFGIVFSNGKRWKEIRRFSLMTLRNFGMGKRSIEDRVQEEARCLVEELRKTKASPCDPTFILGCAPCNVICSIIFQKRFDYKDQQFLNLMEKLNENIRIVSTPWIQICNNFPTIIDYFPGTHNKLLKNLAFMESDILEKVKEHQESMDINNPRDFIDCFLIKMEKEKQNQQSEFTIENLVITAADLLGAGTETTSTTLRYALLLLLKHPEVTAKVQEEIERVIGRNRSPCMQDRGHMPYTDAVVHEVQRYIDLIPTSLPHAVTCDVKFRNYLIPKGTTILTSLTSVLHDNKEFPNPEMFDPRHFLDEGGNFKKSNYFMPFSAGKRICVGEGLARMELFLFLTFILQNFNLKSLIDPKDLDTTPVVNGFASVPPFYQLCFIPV
Cytochrome P450 2C9 (Homo sapiens), sequence (P11712 whole entry, looked up): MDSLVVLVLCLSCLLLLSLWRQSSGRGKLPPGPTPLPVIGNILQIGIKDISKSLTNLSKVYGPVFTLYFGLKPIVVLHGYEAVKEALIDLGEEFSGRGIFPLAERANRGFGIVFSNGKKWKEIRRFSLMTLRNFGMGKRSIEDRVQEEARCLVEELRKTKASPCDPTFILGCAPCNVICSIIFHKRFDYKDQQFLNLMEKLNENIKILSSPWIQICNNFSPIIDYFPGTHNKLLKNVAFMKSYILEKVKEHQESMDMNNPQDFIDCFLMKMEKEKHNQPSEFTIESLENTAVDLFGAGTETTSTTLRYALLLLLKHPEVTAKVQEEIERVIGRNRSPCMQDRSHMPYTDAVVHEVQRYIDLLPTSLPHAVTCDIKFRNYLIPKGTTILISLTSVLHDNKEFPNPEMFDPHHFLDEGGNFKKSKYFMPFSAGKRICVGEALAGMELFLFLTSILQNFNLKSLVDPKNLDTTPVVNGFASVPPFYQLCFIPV
Voltage-gated inwardly rectifying potassium channel KCNH2 (Homo sapiens), sequence (Q12809 whole entry, looked up): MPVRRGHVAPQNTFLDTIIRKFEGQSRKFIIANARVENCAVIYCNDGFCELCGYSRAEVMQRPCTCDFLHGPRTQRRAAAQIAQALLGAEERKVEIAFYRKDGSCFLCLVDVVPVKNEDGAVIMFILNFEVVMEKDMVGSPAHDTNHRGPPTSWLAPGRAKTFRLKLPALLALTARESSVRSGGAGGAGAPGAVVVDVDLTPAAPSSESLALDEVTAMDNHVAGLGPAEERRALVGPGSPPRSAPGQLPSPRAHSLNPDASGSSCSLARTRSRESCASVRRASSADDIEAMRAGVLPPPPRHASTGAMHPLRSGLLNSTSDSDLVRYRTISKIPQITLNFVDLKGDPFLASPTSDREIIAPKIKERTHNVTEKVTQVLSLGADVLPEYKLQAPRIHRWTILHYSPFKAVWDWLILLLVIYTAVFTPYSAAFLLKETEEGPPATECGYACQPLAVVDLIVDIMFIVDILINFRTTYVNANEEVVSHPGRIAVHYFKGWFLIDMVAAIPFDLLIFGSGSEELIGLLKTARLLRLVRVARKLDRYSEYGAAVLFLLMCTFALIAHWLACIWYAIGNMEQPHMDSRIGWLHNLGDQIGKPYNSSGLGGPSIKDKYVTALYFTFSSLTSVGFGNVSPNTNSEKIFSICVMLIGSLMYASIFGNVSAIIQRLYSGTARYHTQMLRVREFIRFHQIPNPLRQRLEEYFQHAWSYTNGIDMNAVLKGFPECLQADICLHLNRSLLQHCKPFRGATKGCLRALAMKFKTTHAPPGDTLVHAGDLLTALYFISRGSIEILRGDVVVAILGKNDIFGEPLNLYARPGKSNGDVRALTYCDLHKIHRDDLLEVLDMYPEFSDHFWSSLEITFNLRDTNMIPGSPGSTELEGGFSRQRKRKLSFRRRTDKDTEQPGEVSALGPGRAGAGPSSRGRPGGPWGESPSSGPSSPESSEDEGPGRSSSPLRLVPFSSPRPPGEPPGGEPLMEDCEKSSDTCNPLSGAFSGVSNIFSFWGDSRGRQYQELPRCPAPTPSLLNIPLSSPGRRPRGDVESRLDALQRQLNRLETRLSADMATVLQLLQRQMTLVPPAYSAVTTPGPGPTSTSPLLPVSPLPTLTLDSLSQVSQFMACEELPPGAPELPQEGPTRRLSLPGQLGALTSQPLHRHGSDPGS
Cytochrome P450 3A4 (Homo sapiens), sequence (P08684 whole entry, looked up): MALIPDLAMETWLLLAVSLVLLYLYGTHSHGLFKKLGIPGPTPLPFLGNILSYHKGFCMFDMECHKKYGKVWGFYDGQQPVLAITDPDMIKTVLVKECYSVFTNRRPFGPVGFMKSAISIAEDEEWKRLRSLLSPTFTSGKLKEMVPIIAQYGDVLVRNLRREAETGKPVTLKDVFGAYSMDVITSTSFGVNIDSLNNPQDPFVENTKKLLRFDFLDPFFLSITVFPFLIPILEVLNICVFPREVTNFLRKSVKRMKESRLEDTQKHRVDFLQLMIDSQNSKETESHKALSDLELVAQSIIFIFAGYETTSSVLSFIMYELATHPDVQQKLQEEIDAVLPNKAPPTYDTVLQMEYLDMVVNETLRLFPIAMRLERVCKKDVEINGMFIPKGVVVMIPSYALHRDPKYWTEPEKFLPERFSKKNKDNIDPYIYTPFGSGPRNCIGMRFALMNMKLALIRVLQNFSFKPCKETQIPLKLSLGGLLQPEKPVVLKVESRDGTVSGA
Cytochrome P450 1A2 (Homo sapiens), sequence (P05177 whole entry, looked up): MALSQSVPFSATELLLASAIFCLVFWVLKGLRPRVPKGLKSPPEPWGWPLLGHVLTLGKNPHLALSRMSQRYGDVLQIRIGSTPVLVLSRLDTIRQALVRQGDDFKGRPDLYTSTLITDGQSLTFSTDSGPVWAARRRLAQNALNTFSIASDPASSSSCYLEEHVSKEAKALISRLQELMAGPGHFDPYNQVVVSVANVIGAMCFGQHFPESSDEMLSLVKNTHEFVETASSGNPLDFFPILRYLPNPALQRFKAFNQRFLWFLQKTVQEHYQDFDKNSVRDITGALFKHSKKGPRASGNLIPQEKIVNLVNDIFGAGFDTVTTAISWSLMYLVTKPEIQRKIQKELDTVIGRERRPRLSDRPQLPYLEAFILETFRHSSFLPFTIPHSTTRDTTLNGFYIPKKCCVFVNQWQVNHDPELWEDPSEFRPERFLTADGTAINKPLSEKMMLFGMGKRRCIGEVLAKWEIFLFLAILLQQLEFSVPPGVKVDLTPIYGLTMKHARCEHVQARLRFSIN
Cytochrome P450 2D6 (Homo sapiens), sequence (P10635 whole entry, looked up): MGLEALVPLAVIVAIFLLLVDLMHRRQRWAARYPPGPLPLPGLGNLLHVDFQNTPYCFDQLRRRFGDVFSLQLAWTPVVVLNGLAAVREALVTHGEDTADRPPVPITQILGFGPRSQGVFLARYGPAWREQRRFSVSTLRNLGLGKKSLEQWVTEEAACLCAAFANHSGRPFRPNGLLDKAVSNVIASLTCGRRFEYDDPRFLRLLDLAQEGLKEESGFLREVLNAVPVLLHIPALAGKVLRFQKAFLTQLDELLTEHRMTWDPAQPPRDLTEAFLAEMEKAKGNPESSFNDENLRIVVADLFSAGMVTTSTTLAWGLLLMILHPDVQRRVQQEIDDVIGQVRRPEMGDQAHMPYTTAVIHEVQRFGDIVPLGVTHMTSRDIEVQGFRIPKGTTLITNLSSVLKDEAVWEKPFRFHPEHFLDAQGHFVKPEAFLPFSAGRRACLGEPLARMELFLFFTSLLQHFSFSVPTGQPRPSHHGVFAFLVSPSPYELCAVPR
Nuclear receptor subfamily 1 group I member 2 (Rattus norvegicus), sequence (Q9R1A7 whole entry, looked up): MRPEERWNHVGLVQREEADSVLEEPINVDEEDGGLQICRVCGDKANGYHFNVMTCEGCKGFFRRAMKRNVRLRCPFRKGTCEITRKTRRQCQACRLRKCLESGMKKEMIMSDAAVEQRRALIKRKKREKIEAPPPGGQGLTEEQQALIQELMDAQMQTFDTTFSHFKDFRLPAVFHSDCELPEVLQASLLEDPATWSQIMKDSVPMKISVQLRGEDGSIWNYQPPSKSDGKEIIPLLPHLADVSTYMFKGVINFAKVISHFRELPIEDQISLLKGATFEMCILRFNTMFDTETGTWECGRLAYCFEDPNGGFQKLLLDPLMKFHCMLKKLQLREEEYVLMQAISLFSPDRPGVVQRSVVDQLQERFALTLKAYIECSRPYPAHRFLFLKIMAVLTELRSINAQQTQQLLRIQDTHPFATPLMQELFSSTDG

Consider `O=C(O)CS`, for which the Potency entry in [1], in [2], in test [5], in [6], in test [7] and in test [8] was “inactive” throughout. Besides, the Potency result in test [9], in [10] and in test [12] was “inactive” each time. Also, in [3], the Potency result was “inactive and 61.6 µM (active)”. Besides, the outcome in [4] and in [11] was inactive.

Take `COc1ccc2[nH]cc(CCNC(C)=O)c2c1`: the Potency result in [1], in test [2], in test [3], in [5] and in test [12] was “inactive” throughout. The molecule was classed as inactive in [4]. In addition, the Potency in test [6] is 62.1 µM (active); in [9] it was 32.2 µM (active) and 35.6 µM (active).

As to `Nc1ccc(S(=O)(=O)c2ccc(N)cc2)cc1`, the Potency result in test [1], in test [2], in test [3], in [5], in [6] and in test [7] was “inactive” in each case. Moreover, the Potency result in test [9], in test [10] and in test [12] was “inactive” each time. The outcome in [4] was inactive.

In the case of `CC(=O)Nc1nnc(S(N)(=O)=O)s1`, the Potency entry in [1], in test [2], in test [3], in test [5], in [6] and in test [7] was “inactive” in each case. Also, the Potency result in test [8], in test [9], in test [10] and in test [12] was “inactive” throughout. Besides, the molecule was classed as inactive in test [4] and in [11].

`CCCCC1C(=O)N(c2ccccc2)N(c2ccccc2)C1=O`: the Potency entry in test [1], in [2], in test [3], in test [5], in test [7] and in test [10] was “inactive” throughout. Besides, the molecule was classed as inactive in test [4] and in test [11]. For the same molecule, the Potency is 27.1 µM (active) and 24.3 µM (active) in test [6]; 5.6 µM (active) and 25.2 µM (active) in test [8]; 9.96 µM (active) and 31.7 µM (active) and 17.4 µM (active) in test [9].

Turning to `NS(=O)(=O)c1cc(C(=O)O)c(NCc2ccco2)cc1Cl`, the Potency entry in test [1], in test [3], in test [5] and in test [6] was “inactive” throughout. Moreover, the outcome in test [4] was inactive.

For the molecule `OC(Cn1cncn1)(Cn1cncn1)c1ccc(F)cc1F`, the Potency entry in [1], in test [3], in test [5], in test [6], in [15] and in test [10] was “inactive” each time. The molecule was called inactive in test [4] and in [14]. Also, the max activation in test [13] was -1.17% (inactive). Moreover, the Potency in [7] is 22.7 µM (active) and inactive.

`CCCN(CCC)S(=O)(=O)c1ccc(C(=O)O)cc1`: the Potency entry in [1], in [2], in [3], in [5], in [7] and in test [8] was “inactive” throughout. The Potency entry in test [9] and in [10] was “inactive” throughout. Besides, in test [4], the outcome was inactive.

As for `CC(=O)NS(=O)(=O)c1ccc(N)cc1`, the Potency result in test [1], in test [2], in test [3], in [5], in [6] and in [7] was “inactive” in each case. In addition, the Potency result in [8], in [10] and in test [12] was “inactive” in each case. Besides, the call in [4] and in test [11] was inactive.

Consider `O=C(O)c1cccc([N+](=O)[O-])c1`, for which the Potency entry in test [1], in test [2], in test [3], in test [5], in test [7] and in test [8] was “inactive” each time. For the same molecule, the Potency entry in [9], in [10] and in test [12] was “inactive” throughout. The molecule was classed as inactive in test [4] and in [11].

As for `Cc1noc(NS(=O)(=O)c2ccc(N)cc2)c1C`, the Potency entry in test [1], in [2], in test [3], in test [5], in test [6] and in [7] was “inactive” throughout. Further, the Potency entry in test [8], in [9], in [10] and in [12] was “inactive” in each case. The call in test [4] was inactive.

Regarding `O=C1NC(=O)c2ccccc21`, the Potency entry in [1], in test [2], in test [3], in [5], in [7] and in test [8] was “inactive” throughout. The Potency result in [9], in test [10] and in test [12] was “inactive” in each case. For the same molecule, the call in test [4] was inactive. In [6], the Potency result is “inactive and 31.4 µM (active)”.

Take `O=C(O)c1[nH]n(-c2ccc(S(=O)(=O)O)cc2)c(=O)c1N=Nc1ccc(S(=O)(=O)O)cc1`: the Potency in test [1] is 39.8 µM (active) and 45.4 µM (active); in test [3] it was 29.8 µM (active) and 48.7 µM (active) and 45.4 µM (active); in test [5], 29.8 µM (active) and 27.4 µM (active) and 50.9 µM (active); in test [8], “inactive and 79.9 µM (active) and 29.6 µM (active)”; in [9], “inactive and 18.7 µM (active)”. Also, the Potency entry in test [2], in test [6], in [7], in test [10] and in test [12] was “inactive” in each case. In addition, the result in test [4] was inactive.

In the case of `C1N2CN3CN1CN(C2)C3`, the Potency entry in test [1], in test [2], in test [3], in test [5], in test [6] and in [7] was “inactive” in each case. Besides, the Potency result in test [8], in test [9] and in test [12] was “inactive” throughout. Besides, the call in test [4] was inactive. The Potency entry in test [10] is “inactive and 15.5 µM (active)”.

Consider `O=S(=O)(O)c1ccc2cc(O)ccc2c1`, for which the Potency entry in test [1], in test [2], in test [3], in test [5], in test [6] and in [7] was “inactive” in each case. Moreover, the Potency entry in test [9] and in test [12] was “inactive” throughout. Besides, the molecule was called inactive in test [4]. For the same molecule, the Potency entry is “inactive and 71.6 µM (active) and 79.6 µM (active)” in [8]; “inactive and 39.9 µM (active)” in test [10].

Turning to `Cn1cc[nH]c1=S`, the Potency entry in [1], in test [2], in test [3], in test [5], in [15] and in test [7] was “inactive” throughout. Further, the Potency result in test [8] is “inactive”. The molecule was called inactive in [4] and in test [11]. Besides, in [13], the max activation was -0.0972% (inactive). For the same molecule, the Potency entry in [9] was “inactive and 71 µM (active)”.

As for `Nc1ccc(O)c(C(=O)O)c1`, the Potency result in test [1], in [2], in [5], in [6], in test [10] and in [12] was “inactive” in each case. In addition, the molecule was called inactive in test [4]. The Potency in test [8] is 79 µM (active) and 31.7 µM (active) and inactive; in test [9], 62.7 µM (active) and 63.3 µM (active).

With `Cc1cc(=O)n(-c2ccccc2)n1C`, the Potency result in test [1], in test [2], in [3], in test [5], in test [6] and in test [7] was “inactive” throughout. Moreover, the Potency result in test [8], in test [10] and in test [12] was “inactive” throughout. Moreover, the result in test [4] was inactive.
